Shown are actives, neighbours in structure and some others; about 1.9% of the full set was active somewhere.
Hsp70 act: transcriptional activators of Hsp70; HeLa Hsp70 promoter luciferase reporter, luminescence; scaled: vehicle 0, proteasome-inhibitor control 100%; activation, % at 10 µM; 0.04% of 200,000 active; AID 1203;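 active means activation above the mean across all tested compounds plus 3 SD, cutoff set per campaign, cut at about 5.5% in these data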
TNF necrop inh: inhibitors of TNF-alpha induced necroptosis in Jurkat FADD-/- cells; 0.068% of 220,000 active; Jurkat FADD-/- TNF necroptosis rescue, ATP luminescence, 24 h; 0 = TNF only, 100 = no-TNF cells; activation (protection from cell death), % at 10 µM;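 active means activation, meaning protection from cell death, of at least 50% relative to plate controls; inactive means activation below 50%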;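 further: necroptosis triggered by 40 ng/mL TNF-alpha added together with compound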
HSF1 activator: increases HSF-1 driven luciferase reporter signal | NIH3T3-HGL HSF-1 luciferase reporter, MG132, 8 h; 100% = twice DMSO control signal | activation, % at 9 µM | 1.7% of 300,000 active | AID 504408;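 active means mean replicate activation of at least 50% with a set share of replicates each reaching 50%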
zVAD death inh: blocks zVAD induced death of L929 cells. L929 zVAD necroptosis rescue, ATP luminescence, 24 h; with zVAD 60 µM. viability rescue, % at 10 µM. 0.38% of 220,000 active;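 active means activation, scaled between plate controls, above about 75%, limit read from the data; inactive means activation under that limit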
Numbers stand for hits; . = inactive; / = not tested or not shown.

SMILES	Hsp70 act	TNF necrop inh	HSF1 activator	zVAD death inh
C/C(=N\OCC(=O)NC12CC3CC(CC(C3)C1)C2)c1cc2ccccc2o1	.	.	.	.
CNC(=O)NC(=O)C(C)OC(=O)c1c2c(nc3ccccc13)/C(=C/c1cccs1)CC2 (centres undefined)	.	.	60	.
COc1ccc2c(COC(=O)CNC(=O)C34CC5CC(CC(C5)C3)C4)cc(=O)oc2c1	.	.	.	.
COC(=O)c1sc2nc(-c3ccco3)ccc2c1N	.	.	56	.
CC1=C(C(=O)N2CCOCC2)C(c2ccc(C)cc2)NC(=S)N1 (centres undefined)	.	.	.	.
O=C(NCCc1ccccc1)C(=S)N1CCCCC1	.	.	.	.
COc1cc2c(cc1OC)C(c1cccs1)N(C(=S)NC(C)C)CC2 (centres undefined)	.	.	90.6	.
CCN(CC)c1nc(N)c(C#N)c(CC#N)c1C#N	/	/	.	/
COc1cccc(-n2nnnc2S(C)(=O)=O)c1	.	.	325	.
O=c1[nH]c(NC2CCCCC2)c([N+](=O)[O-])c(=O)[nH]1	.	.	.	.
COc1ccc(CCNC(=O)CNCC2CCCCC2)cc1OC	/	/	.	/
CC(/C=C/c1cccc([N+](=O)[O-])c1)=N\NC(=O)c1ccncc1	.	.	.	.
Cc1c(C#N)c(NC(=O)CCl)n(Cc2ccccc2)c1C	.	.	57	.
CC1CCN(C(=O)c2ccc3c(Cl)c4c(nc3c2)CCCC4)CC1	.	.	302	.
O=C1Nc2ccc(Br)cc2/C1=C/c1ccc(C(=O)O)cc1	/	/	.	/
Nc1nc(SCC(=O)NC2CCCCC2)n[nH]1	/	/	.	/
COc1ccc(C(=O)N/N=C/C(Br)=C/c2ccccc2)cc1	.	.	148	.
CCCc1cc(=O)oc2c(C)c(OCC(=O)NCCCn3ccnc3)ccc12	/	/	.	/
O=C(NNC(=O)c1cc(Cl)ccc1[N+](=O)[O-])c1csc(N2CCOCC2)n1	/	/	.	/
C=C(C(=O)c1ccccc1)C(c1ccccc1)C(C)C(=O)c1ccccc1 (centres undefined)	.	.	62	.
O=C(Nc1ccccc1)c1ccc(NC(=O)C2CC2)cc1	/	/	54	/
CC(C)(C)CC(=O)NCCc1csc(-c2ccccc2)n1	/	.	63	.
O=C(NC1CCCCC1)c1nn2c(C(F)(F)F)cc(-c3ccco3)nc2c1Br	.	.	.	.
Cc1n[nH]c(C)c1S(=O)(=O)N(CC(=O)N1CCc2ccccc21)c1ccc(C(C)C)cc1	.	.	75	.
Cc1cccc(C)c1OCC(=O)N(Cc1ccc(N(C)C)cc1)C1CCS(=O)(=O)C1 (centres undefined)	/	.	.	.
SMILES	Hsp70 act	TNF necrop inh	HSF1 activator	zVAD death inh
Cc1cc(C)c(S(=O)(=O)NC2CC3CCC2C3)c(C)c1 (centres undefined)	/	/	.	/
COC(=O)C(C)Sc1snnc1-c1ccccc1 (centres undefined)	.	.	.	.
Cn1c(CNc2cccc(Cl)c2)nnc1SCC#N	.	.	72.9	.
CC(C)NC(=O)NC(=O)COc1ccc(Br)cc1Br	.	.	87	.
O=C(NC1CCCCC1)c1cnn2c(C(F)(F)F)cc(-c3ccco3)nc12	.	.	70	.
COc1ccc(NC(=O)COc2ccccc2Cc2ccccc2)cc1S(N)(=O)=O	/	/	81	/
O=C(/C=C/c1ccc(F)cc1)c1ccccc1Br	.	.	.	.
CC1(c2ccccc2)CC(c2ccccc2)=Nc2ccccc2N1 (centres undefined)	/	.	.	.
O=C(Nc1ccc(S(=O)(=O)N2CCOCC2)cc1)c1ccc([N+](=O)[O-])s1	/	/	.	/
CCc1nc2ccccc2n1CC(O)COCC1CC=CCC1 (centres undefined)	.	.	.	.
O=C(NCCCn1ccnc1)/C(=C/c1ccco1)NC(=O)c1ccccc1	.	.	62	.
CCCN(CCC)c1nc(N)c(C#N)c(CC#N)c1C#N	.	.	115.0	.
CCc1ccc(Nc2nnc(SCC(=O)NCCN3C(=O)CSC3=O)s2)cc1	.	.	.	.
CC(=O)Nc1ccc(C(=O)OCC(=O)Nc2c(F)cccc2F)cc1	/	.	.	.
c1ccc(-c2nc(NCc3cccnc3)c3oc4ccccc4c3n2)cc1	.	.	76	.
CS/C(N)=N/N=C/c1cc(C)ccc1O	/	.	140	.
CCCN(CC1CC1)c1nc(N)c(C#N)c(CC#N)c1C#N	.	.	72.2	.
O=C(NCc1ccccc1)c1c(Cl)nc(Cl)c(Cl)c1Cl	/	/	64.9	/
CCN(CC(=O)c1c(N)n(C)c(=O)n(C)c1=O)c1cccc2ccccc12	.	.	85	.
O=C(Nc1ccc(S(=O)(=O)N2CCOCC2)cc1)c1ccc([N+](=O)[O-])o1	/	.	122.8	.
Cc1ccccc1OCCCC(=O)Nc1ccccc1C(F)(F)F	.	.	90.8	.
Cc1ccc(-c2nn(C)c(=O)c3ccccc23)cc1CNC(=O)NC1CCCCC1	/	.	.	.
O=C(NNc1ncnc2c1cnn2-c1cccc(Cl)c1)c1ccco1	/	/	64	/
Nc1nc(Br)c2c(F)cccc2c1-c1ccc(Cl)cc1	.	.	148.7	.
CCOC(=O)C1=NN(C(=O)c2ccc(C)cc2)C(O)(c2ccc(Cl)cc2)C1 (centres undefined)	.	.	166.5	.
SMILES	Hsp70 act	TNF necrop inh	HSF1 activator	zVAD death inh
N#CC1=C(N)NC(SCc2ccc(F)cc2)=C(C#N)C12CCCCC2	.	.	166.5	.
Cc1ccc2c(c1)N(CC(=O)Nc1ncccc1C)C(=O)C(C(C)C)O2 (centres undefined)	/	/	.	/
Cc1cc(NC(=O)c2noc3c2CCCC3)nn1Cc1ccc(Cl)cc1	.	.	.	82
CN(C)c1nc(-c2cn(CCC#N)c3ccccc23)cs1	/	/	.	/
O=C(Nc1ccc(S(=O)(=O)Nc2ccccc2)cc1)c1ccc(CN2CCOCC2)cc1	.	.	.	.
COc1cc(/C=N/O)ccc1OCc1ccc(Cl)cc1	.	.	107.9	.
COc1ccccc1NC1=C(Cl)C(=O)N(c2ccccc2)C1=O	.	.	.	/
Cc1ccc(O)c(C(=O)c2cnc3c(c2)c(=O)n(C)c(=O)n3C)c1	.	.	.	.
Cc1ccc2cc3cc(C(=O)NCCC(C)C)oc3nc2c1	.	.	.	.
COC(=O)C1=NN(C(=O)c2ccc(Cl)cc2)C(O)(c2ccccc2)C1 (centres undefined)	.	.	141.9	.
COc1cc(NC(=O)COC(=O)c2ccc(C)c(S(=O)(=O)N3CCCCC3)c2)c(C)cc1[N+](=O)[O-]	.	.	63.7	.
Brc1ccc(CNc2ccc3ncccc3c2)cc1	/	/	79	/
CC(NC(=O)CCCN1C(=O)c2ccccc2C1=O)c1ccc2c(c1)CCCC2 (centres undefined)	.	.	203	.
O=[N+]([O-])c1ccc2nc(-c3ccc(Cl)cc3)[nH]c2c1	.	.	79.8	.
CCN(CC)S(=O)(=O)c1ccc(Cl)c(C(=O)OC2CC(C)OC2=O)c1 (centres undefined)	/	/	.	/
COc1cccc(C(=O)CC(C#N)c2ccc(F)cc2)c1 (centres undefined)	/	/	.	/
CCc1ccc(C(=O)NNC(=O)CCc2nc3ccccc3c(=O)[nH]2)cc1	/	/	.	/
Cc1cccc(NC(=O)c2nc[nH]c2C(=O)NCC(=O)OC(C)(C)C)c1	/	.	.	.
Oc1[nH]c2ccccc2c1N=NC(=S)N1CCOCC1	/	.	87	.
COc1ccc(CNC(=S)Nc2ccccc2)cc1	/	/	.	/
O=S(=O)(c1ccccc1F)N(Cc1ccco1)Cc1nnc(-c2ccccc2Br)o1	.	.	/	.

High-throughput results deposited in PubChem by several laboratories.
